ELG1 repair inh = blocks ELG1-dependent DNA repair in HEK293T cells; HEK293T ELG1-luciferase reporter, luminescence, 16 h; DNA damage induced by 5-fluorouridine; Potency, µM (titrated, usually from 46.1 µM), for inactives: top-dose activity change, negative = inhibition, actives largely listed as inhibitors; 2.3% of 330,000 active; also: potency is read from the fitted curve at half-maximal effect; nearly all actives have a fitted effect of over 55% in size
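Reporter activity after DNA damage by 5-fluorouridine is monitored. Compound-treated cells incubate 16 hr at 37 °C, then ONE-Glo is added for 30 min before luminescence reading.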
TDP1 cell CPT = DT40-hTDP1 cell growth loss with CPT | chicken DT40 Tdp1-/-;hTDP1 cells + 20 nM CPT, ATP luminescence, 48 h | 12% of 420,000 active | Potency, µM (doses to about 46.2 µM), for inactives: at the top dose activity change, negative = growth inhibition, most hits filed as inhibitors; also: potency is read from the fitted curve at half-maximal effect; nearly all actives have a fitted effect of over 55% in size
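Chicken DT40 Tdp1-/- cells complemented with human TDP1, 400 cells/well, exposed to compounds plus 20 nM camptothecin for at least 48 h at 37 C; viability read as ATP content by CellTiter-Glo luminescence.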
IL1B secr inh = blocks inflammasome-driven IL-1 beta release | activity change, % at 57.5 µM | THP-1 LPS/ATP IL-1B secretion, AlphaLISA, 16 h; hits give low values | 4.7% of 360,000 active | AID 743279; in the data active = activity change below about -50%; inconclusive = mostly about -30% to -49%
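Secreted IL-1B measured by AlphaLISA bead assay after 16 h compound exposure of THP-1 cells; compounds (final up to 57.5 uM) added 1 h before LPS (250 ng/mL) and ATP (1.25 mM) stimulation; lower signal means less secretion.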
Giardia killer = Giardia lamblia killing; Giardia lamblia trophozoite viability; activity change, % at 7.66 µM, hits read low; 0.15% of 340,000 active; AID 540267; in the data active = activity change below about -80%; inconclusive = between about -30% and that limit;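 also: parasites exposed to compound for two days anaerobically before the ATP read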
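Compounds were tested on trophozoites seeded at 100 cells/well and held 48 hrs at 37 deg C anaerobically. An ATP-based luminescent kit measured the remaining live cells.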
DT40 TDP1 no CPT = qHTS for Inhibitors of human tyrosyl-DNA phosphodiesterase 1 (TDP1): qHTS in cells in absence of CPT; DT40 Tdp1-/- hTDP1 cells, no CPT, ATP luminescence, 48 h; Potency, µM (highest dose often 46.2 µM), without a hit: top-dose activity change, negative = growth inhibition, most hits filed as inhibitors; 15% of 420,000 active; also: potency is read from the fitted curve at half-maximal effect; nearly all actives have a fitted effect of over 55% in size
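Growth of hTDP1-complemented DT40 Tdp1-knockout cells is measured by ATP luminescence after at least 48 hr compound exposure at 37 °C, with DMSO substituting for the 20 nM CPT used in the parallel screen.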
TDP1 block = TDP1 (human) enzyme inhibition; Potency, µM (top dose mostly 130 µM), for the others: top-dose activity change, negative = inhibition, most hits filed as inhibitors; AID 485290; 0.28% of 350,000 active; recombinant TDP1, AlphaScreen DNA substrate cleavage; Q9NUW8; also: potency is read from the fitted curve at half-maximal effect; nearly all actives have a fitted effect of over 40% in size
Target sequence (Q9NUW8 whole entry, looked up): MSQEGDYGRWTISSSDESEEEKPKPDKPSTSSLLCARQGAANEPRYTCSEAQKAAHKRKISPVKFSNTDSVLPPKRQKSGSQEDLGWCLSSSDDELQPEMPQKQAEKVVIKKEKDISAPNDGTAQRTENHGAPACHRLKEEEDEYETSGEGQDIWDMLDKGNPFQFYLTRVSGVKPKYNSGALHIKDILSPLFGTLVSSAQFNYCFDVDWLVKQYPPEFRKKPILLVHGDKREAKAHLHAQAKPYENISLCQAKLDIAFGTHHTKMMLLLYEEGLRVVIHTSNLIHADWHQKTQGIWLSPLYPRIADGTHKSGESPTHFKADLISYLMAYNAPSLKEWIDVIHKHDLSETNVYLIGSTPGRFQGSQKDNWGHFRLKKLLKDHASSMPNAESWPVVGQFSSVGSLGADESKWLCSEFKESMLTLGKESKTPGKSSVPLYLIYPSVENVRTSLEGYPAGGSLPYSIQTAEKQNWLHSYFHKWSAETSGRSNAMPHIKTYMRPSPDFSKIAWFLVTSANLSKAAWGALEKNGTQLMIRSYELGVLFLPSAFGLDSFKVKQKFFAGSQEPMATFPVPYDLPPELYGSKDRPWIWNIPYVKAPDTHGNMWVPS
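Steps: enzyme plus compound, 15 min RT; add biotin/phosphotyrosine-FITC oligonucleotide (15 nM final), react 5 min; add donor/acceptor beads (10 ug/ml final), 10 min; read AlphaScreen. Tdp1 at 1 nM final.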
* marks the source's active call; other numbers are inactive results; i = inactive; ? = inconclusive; . = no result given; [ ] = remark or other dose. Most compounds without a hit are left out; they make up all but 19% or so of the library. Unless noted, calls follow the shape of the dose curve; as a rule, active = well fitted curve in the direction sought with a large enough effect; inconclusive = small, poorly fitted or top-dose-only effect, or another doubt; inactive = no such curve, though single readings can be large; an effect the other way counts as inactive or inconclusive. % is scaled to controls: 0 for no effect and ±100 for the full control effect.

SMILES	ELG1 repair inh	TDP1 cell CPT	IL1B secr inh	Giardia killer	DT40 TDP1 no CPT	TDP1 block
Cc1cc(C)c(OCC(=O)Nc2ccccc2N2CCCCC2)c(C)c1	0.9%	?	4.1	-2.0	?	-20.8%
COc1cc2ccccc2cc1C(=O)Nc1nnc(-c2ccncc2)o1	-13.3%	-9.8%	-0.6	-0.4	-20.9%	5.0%
O=C(C1=C[C@H](c2csc3ccccc23)C[C@H](OCCCCO)O1)N1CCN(Cc2ccc3c(c2)OCO3)CC1	?	?	-54.2*	11.8	?	3.8%
COc1ccc(-c2c(C(F)(F)F)[nH]n3c(=O)cc(-c4ccccc4)nc23)cc1	?	?	.	-21.4	?	.
CC(Cc1cccs1)NC(=O)Nc1cccc(Cl)c1 (configuration not stated)	-5.8%	?	-1.3	-1.6	?	2.3%
CCc1nnc(NC(=O)CSc2nnc(-c3ccccc3O)n2-c2ccc(C)cc2C)s1	.	?	51.3	-5.4	23.1µM*	5.1%
O=[N+]([O-])c1cccc(NC2=NCCC2)c1	-12.4%	-8.6%	-14.7	5.6	-2.8%	-5.5%
CCC[C@H](CN[C@@H](CNC)[C@H](C)CC)NCCc1cc(C(F)(F)F)cc(C(F)(F)F)c1	20.6µM*	11.6µM*	-99.7*	-16.2	3.26µM*	.
Cc1c(C(=O)NCCc2ccc(Cl)cc2)sc2nc3n(c(=O)c12)CCCC3	.	?	.	.	18.4µM*	10.4%
C[C@@H](CSc1ccccc1)CN1CC[C@H](C(C)(C)C)CCC1=O	26.3%	?	-11.3	16.9	17.8µM*	.
CC1(C)c2ssc(=S)c2-c2ccccc2N1C(=O)CSC1=NCCS1	-3.9%	?	?	-10.2	?	13.9%
COCCCNC(=O)c1oc2c(c1C)-c1nn(Cc3ccc(Cl)cc3)cc1CC2	.	23.1µM*	.	.	18.4µM*	2.6%
Cc1cc(C)c(NC(=O)CN(CC(=O)O)CC(=O)O)c(C)c1Br	.	?	.	.	-11.8%	.
CC1CCCN(C(=O)CSc2c3c(nc4cc(Cl)ccc24)CCCC3)C1 (configuration not stated)	.	20.6µM*	.	.	11.6µM*	-1.3%
Cc1cc(NC(=O)c2cc(-c3ccccc3C)nc3ccccc23)no1	-19.3%	?	26.4	7.4	20.6µM*	7.9%
COc1ccccc1C/C(N)=N/OC(=O)c1cccs1	-0.9%	?	9.2	-17.6	?	5.4%
CC(C)Cc1nn2cc(-c3cccc(Br)c3)nc2s1	.	?	.	.	-28.3%	-9.3%
Cc1nnc(SCc2ccccc2Cl)c2cc3occc3n12	.	?	.	.	16.4µM*	10.3%
O=C(O)C1(S(=O)(=O)CCC(F)=C(F)F)CC1	9.0%	1.9%	7.4	28.3	-6.9%	2.5%
COc1ccccc1CNc1ccc2c(c1)CCC2	?	4.61µM*	-60.0*	1.7	10.3µM*	.
COc1ccc(COc2cc(-c3cccc(OC)c3)nc3ccc(NC(=O)c4ccc(N(C)C)cc4)cc23)cc1	?	3.66µM*	65.7	-2.8	3.66µM*	12.2%[96 µM]
N#CCC(=O)N/N=C/c1ccc(N2N=C(c3ccccc3)CC2c2ccccc2)cc1 (configuration not stated)	?	23.1µM*	-7.4	-17.8	18.4µM*	-4.1%
CC[C@]12c3[nH]c4cc(CCC(=O)N(C)C)ccc4c3CCN1C(=O)[C@@H](CC(=O)NC(C)(C)C)C[C@@H]2C(=O)N1CCN(C(=O)c2ccco2)CC1	?	-21.6%	7.5	5.3	-4.4%	-0.4%[56.1 µM]
CCOC(=O)[C@H]1[C@H]2COc3ccc(Cl)cc3[C@@H]2N2C(=O)CN(Cc3ccc(Cl)cc3)C(=O)[C@@]12C	?	?	-17.8	-12.0	16.4µM*	0.4%
COC(=O)[C@]12CCCCC=C1N(Cc1ccc3c(c1)OCO3)C(=O)[C@H](CC(=O)NCCc1ccccc1OC)C2	.	23.1µM*	.	.	18.4µM*	.
SMILES	ELG1 repair inh	TDP1 cell CPT	IL1B secr inh	Giardia killer	DT40 TDP1 no CPT	TDP1 block
COc1ccc(N(Cc2ccccc2)S(=O)(=O)c2ccc(C)cc2)cc1	0.0%	3.2%	-21.7	6.6	?	-1.2%
CCOC(=O)c1sc2nc(CSc3ccccc3)nc(NCCN(C)C)c2c1C	1.8%	16.4µM*	?	5.2	?	7.5%
Cc1ccc(Nc2nc(-c3cccnc3)nc3ccccc23)cc1	?	18.4µM*	-67.4*	-16.4	8.2µM*	.
Cc1ccc(Nc2nc3ccccc3n3nnnc23)cc1	0.6%	-25.0%	73.8	8.9	-26.5%	4.6%
CCOc1ccc(N2C(=O)/C(=C/c3cc(OC)c(OC)c(OC)c3)N(CC(=O)OC)C2=S)cc1	?	?	-90.2*	8.1	18.4µM*	3.8%
COc1ccccc1NC(=O)Cn1c(CCC(=O)O)ccc1-c1ccc(C)cc1	11.8%	-0.1%	13.8	-6.6	-25.9%	4.6%
CCCNC(=O)C(Cc1ccccc1)NC(=O)c1ccccn1 (configuration not stated)	15.9%	-19.9%	1.4	9.7	-20.3%	0.5%
Cn1c(SCc2nc(-c3ccc(Cl)cc3)no2)nnc1-c1ccco1	-21.9%	-22.3%	13.6	6.5	?	3.7%
COCCCN=C1NN=C(c2cc(C)n(Cc3ccccc3Cl)c2C)CS1	?	?	?	-10.8	2.31µM*	7.1%
COc1ccc(CCNc2nc3ccccc3c3nc(-c4cccc(C)c4)nn23)cc1OC	.	?	.	.	7.31µM*	2.0%
CC1(C(=O)NCc2cccc(C(F)(F)F)c2)CCN1C1Cc2ccccc2C1 (configuration not stated)	.	?	12.5	.	20.6µM*	.
Cc1nc(-c2ccccc2)sc1CCNC(=O)c1ccco1	.	.	.	.	.	2.2%
Cc1ccc(-n2ncc3c(N4CCN(C)CC4)ncnc32)cc1	.	?	.	.	-22.3%	2.6%
CCOc1ccc(NC(=O)c2nc(S(=O)(=O)Cc3ccc(C)cc3)ncc2Cl)cc1	.	0.794µM*	.	.	0.631µM*	.
CCc1cccc(N2C(=O)N(CC(=O)NCc3cccc(OC)c3OC)c3ccccc3S2(=O)=O)c1	.	13µM*	.	.	?	4.4%
COc1cc2c(cc1OC)C(Cc1ccccc1[N+](=O)[O-])=NCC2	.	?	12.2	6.0	23.1µM*	.
OCC(O)C(O)C(O)C(O)C(O)CO (configuration not stated)	.	-4.2%	.	.	11.3%	?
CCN(CC)S(=O)(=O)c1ccc(N2CCOCC2)c(NC(=O)COc2ccccc2)c1	?	?	-2.4	-19.3	?	2.6%
COc1ccc(-c2onc(C)c2C)cc1S(=O)(=O)N1CCN(c2ccc(Cl)cc2)CC1	.	7.4%	.	.	7.7%	2.6%
COc1ccccc1CNC(=O)c1sccc1-c1ccccc1	-8.3%	0.7%	5.7	7.3	?	5.1%
COC(=O)c1ccc(CN2CCOc3ccc(C(O)c4cccnc4)cc3C2)cc1 (configuration not stated)	.	2.8%[9.04 µM]	.	.	-16.9%	.
Cc1cccn2c(=O)c3cc(C(=O)NC4CCCCC4)c(=N)n(Cc4ccc(F)cc4)c3nc12	-4.6%	8.2µM*	92.1	48.9	14.6µM*	2.5%
Cn1c(=O)[nH]c(=O)c2c1nc(Br)n2C/C=N/NC(=O)c1ccccc1	28.1%	5.9%	.	14.8	-23.5%	3.8%
COc1ccc(OCC(O)CN2CCN(c3ncccn3)CC2)cc1 (configuration not stated)	1.1%	-5.2%	0.0	-28.5	-9.3%	0.0%

High-throughput results (PubChem)
